# VP16 counter – counter-screen for ROR gamma inhibitors: Gal4-VP16 reporter; Drosophila S2 Gal4-VP16 UAS-luciferase, luminescence, 20 h; Potency, µM (series often up to 53.6 µM), for the others: at the top dose activity, negative = inhibition, hits mostly inhibitors; 310,000 compounds, 3.5% hits; AID 2546;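 note: Gal4-VP16 expression switched on by copper sulfate through the metallothionein promoter; % is set by controls: 0 for no effect and ±100 for the full control effect; nearly all actives have a fitted effect of over 50% in size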
# RORgamma inh – inhibitors of mouse ROR gamma transcriptional activity | Drosophila S2 Gal4-RORgamma UAS-luciferase reporter, 20 h | Potency, µM (series often up to 53.6 µM), without a hit: top-dose activity change, negative = inhibition, hits mostly inhibitors | 310,000 compounds, 5.4% hits | AID 2551; note: % is set by controls: 0 for no effect and ±100 for the full control effect; nearly all actives have a fitted effect of over 60% in size
# Target sequence (P51450 whole entry, looked up, the tested form may be a part): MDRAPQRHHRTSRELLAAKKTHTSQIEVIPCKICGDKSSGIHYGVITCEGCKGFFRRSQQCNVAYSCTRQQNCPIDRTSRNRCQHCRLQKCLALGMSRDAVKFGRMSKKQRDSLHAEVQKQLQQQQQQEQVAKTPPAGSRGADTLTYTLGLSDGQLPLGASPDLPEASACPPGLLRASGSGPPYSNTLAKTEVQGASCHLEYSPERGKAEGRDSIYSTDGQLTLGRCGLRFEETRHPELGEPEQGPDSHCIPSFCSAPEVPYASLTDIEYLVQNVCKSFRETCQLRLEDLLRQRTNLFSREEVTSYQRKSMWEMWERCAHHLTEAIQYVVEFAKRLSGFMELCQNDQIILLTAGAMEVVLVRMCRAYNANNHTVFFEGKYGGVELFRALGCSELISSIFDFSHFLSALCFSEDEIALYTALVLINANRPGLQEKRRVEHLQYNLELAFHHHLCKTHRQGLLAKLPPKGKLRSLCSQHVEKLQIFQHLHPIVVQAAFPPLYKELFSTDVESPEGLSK
#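 ROR gamma transcriptional activity was tracked as Gal4-UAS luciferase output in stably transfected Drosophila Schneider cells, with compound added 1 hr before 700 uM copper sulfate induction and a 20 hr ambient-temperature incubation.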
# PINK1 expr mod – changes PINK1 expression | PINK1 immunofluorescence, high-content cytometry, 24 h | Potency, µM (series often up to 76.6 µM), for inactives: at the highest dose activation (PINK1 increase), hits mostly activators | 410,000 compounds, 0.2% hits; active = well fitted activation curve with a large enough effect; inconclusive = small, poorly fitted or top-dose-only effect; cell line not stated here; note: % of control where 0% means no effect; nearly all actives have a fitted effect of over 65% in size
#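 Measures PINK1 amount and localization on or inside mitochondria by immunofluorescence. Stable cells get compounds at 5 concentrations for 24 hours before fixation and staining; CCCP controls included.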
# Epigenetic derep – regulators of epigenetic silencing causing reporter derepression in mouse cells; Potency, µM (doses to about 53.9 µM), without a hit: at the top dose GFP activation, usual class: activators; 280,000 compounds, 0.2% hits; AID 1865; murine LDR cells, GFP reporter derepression, 30 h; note: % of control where 0% means no effect; nearly all actives have a fitted effect of over 60% in size
#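 Reporter derepression read as number of fluorescent GFP-positive objects, 20-120 um in size, counted by laser-scanning cytometer. Mouse LDR line with an epigenetically silenced CMV-GFP locus; compound incubation 30 h, 37 C.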
# Sfp PPTase inh – Sfp phosphopantetheinyl transferase inhibition. Biochemical Sfp PPTase activity, qHTS. Potency, µM, without a hit: largest response in the series, negative = inhibition, hits mostly inhibitors. Q9F4F7. 310,000 compounds, 3.5% hits;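 note: the enzyme is Sfp with the accession as filed and its product quenches rhodamine fluorescence; 0% = enzyme reaction without inhibitor and -100% = no enzyme wells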
#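 Reaction rates are the 30-min fluorescence difference (ex 525, em 598 nm) in wells containing 15 nM Sfp, 5 uM rhodamine-CoA and 12.5 uM BHQ-2-YbbR at pH 7.6 with 10 mM MgCl2.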
# ClpP mod – qHTS Assay for Activators of ClpP; Potency, µM (top dose mostly 57.5 µM), for inactives: at the top dose activity change, negative = active; purified B. subtilis ClpP, FRET peptide cleavage, 20 min; 340,000 compounds, 1.9% hits; active = well fitted falling curve with a large enough effect; inconclusive = small, poorly fitted or top-dose-only effect; inactive = no such curve, though single readings can be large or run the other way; note: the source files actives as falling curves though it sought activators and does not explain the sign; nearly all actives have a fitted effect of over 65% in size
# Target sequence (P80244 whole entry, looked up): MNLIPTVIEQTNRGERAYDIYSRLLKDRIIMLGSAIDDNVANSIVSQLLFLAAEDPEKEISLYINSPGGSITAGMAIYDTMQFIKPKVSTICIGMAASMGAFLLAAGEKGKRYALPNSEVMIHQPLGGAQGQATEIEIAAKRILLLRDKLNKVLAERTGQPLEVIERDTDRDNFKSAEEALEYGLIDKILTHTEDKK
#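 ClpP 10 microg/mL final, pH 8 Tris/KCl buffer with BSA, glycerol, Tween-20; compound pinned in; FRET-FV substrate; RT 20 min; Ex320/Em430; ΔFRET vs ADEP 5.8 microM, DMSO, no enzyme.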
# Numbers without * were called inactive; ? = inconclusive; / = no result shown; ! = a repeat was not active; [ ] = another dose, or the depositor's remark. Hits are enriched below; roughly 8.1% of the tested compounds scored in any of these assays. Unless noted, calls come from the whole dose curve; as a rule, active = well fitted curve in the direction sought with a large enough effect; inconclusive = small, poorly fitted or top-dose-only effect, or another doubt; inactive = no such curve, though single readings can be large; an effect the other way counts as inactive or inconclusive. Potency is the fitted concentration of half-maximal effect.
SMILES,VP16 counter,RORgamma inh,PINK1 expr mod,Epigenetic derep,Sfp PPTase inh,ClpP mod
Cc1cc(=O)n2c(nc3ccccc32)[nH]1,24.8%,20.8%,-5.1%[38.3 µM],1.2%,14.9%,14.1µM*
Cc1nc2c(C#N)c(-c3ccc(Cl)cc3)ccn2n1,-3.6%,44.5%,0.3%,1.1%,12.2%,-21.5%
Cc1ccc(NC(=S)/N=C(\N)Nc2nc(C)c3ccccc3n2)cc1C,1µM*,1µM*,-0.4%,0.0%,15.1%,-4.2%
O=C(NCc1n[nH]c(=S)n1-c1ccc(Cl)c(Cl)c1)c1ccco1,-13.0%,?,-0.9%,/,-12.5%,-4.7%
COc1ccc(-c2nc3cc(F)ccc3cc2CN(C(=O)c2ccc3c(c2)OCO3)C2CC2)cc1,/,/,0.4%,/,/,/
CCCC[C@@H]1C[C@H]1C(NC(=O)c1ccccc1)c1ccc(C(F)(F)F)cc1 (stereo partly drawn),?,15.8µM*,/,2.4%,18.0%,/
O=[N+]([O-])c1ccc(/C([O-])=C(/C(=S)NCc2ccco2)[n+]2ccccc2)cc1,-0.4%,19.4%,3.5%,-0.2%,8.91µM*,/
CCOC(=O)CC1C(=O)NCCN1c1nc2ccc(C)cn2c(=O)c1/C=C1\SC(=S)N(C(C)CC)C1=O (stereo not drawn),-2.9%,1.1%,/,-3.1%,?,/
C[C@H](NC(=O)c1[nH]cnc1C(=O)Nc1ccc(CNC(=O)OC(C)(C)C)cc1)C(=O)OCc1ccccc1,?,?,3.9%,3.0%,-1.8%,85.8%
O=C(OC1Cc2c(O)cc(O)cc2OC1c1cc(O)c(O)c(O)c1-c1c(C2Oc3cc(O)cc(O)c3CC2O)cc(O)c(O)c1O)c1cc(O)c(O)c(O)c1 (stereo not drawn),-3.4%,-1.6%,-1.2%,-0.9%,39.8µM*,/
C=CC(C1=CC(=O)C(OC)=CC1=O)c1ccccc1 (stereo not drawn),?,?,/,-0.5%,-94.3%,/
Clc1ccc(-n2nnnc2SCc2c(-c3ccccc3)nc3sccn23)cc1,6.31µM*,?,3.9%,0.2%,-26.6%,-10.9%
CCCCCCCCC1=NCCc2c1[nH]c1ccccc21,2.9%,-23.5%,0.3%,/,56.2µM*,/
Nc1nonc1-n1nnc(C(=O)N/N=C/c2cccs2)c1-c1ccc2c(c1)OCO2,10µM*,7.94µM*,3.1%,/,7.8%,-0.5%
O=C(CCc1ccc(S(=O)(=O)N2CCOCC2)cc1)N/N=C/c1ccc(O)c(O)c1O,-20.7%,-19.8%,1.4%,1.1%,22.4µM*,-4.0%
Fc1ccc(/C=N/NC(=S)Nc2cccnc2)cc1,0.355µM*,4.47µM*,0.3%,0.0%,5.4%,1.7%
Cc1cnc(-n2ncc(C(=O)NCC3COCCO3)c2C2CC2)nc1-c1cccs1 (stereo not drawn),/,/,1.1%,/,/,/
Cc1cccc(CNC(=O)c2c3n(c(C)cc2=O)-c2ccccc2SC(c2ccsc2)C3)n1 (stereo not drawn),/,/,-0.4%,/,/,/
O=c1cc(CO)oc(C(Nc2ccccn2)c2ccccc2F)c1O (stereo not drawn),/,/,0.1%,/,/,-4.9%
Cc1cnc(-n2ncc(C(=O)N(C)C3CCOC3)c2C)nc1-c1ccc(F)cc1 (stereo not drawn),/,/,-0.6%,/,/,/
COc1cc(OC)nc(NC(=S)NC(=O)c2ccccc2)n1,?,5.01µM*,-0.8%,-3.2%,-9.1%,-2.7%
CCCCCCc1cc2cc(C(=O)OCC)c(=O)oc2cc1O,0.3%,-7.3%,?,-0.3%,14.9%,-22.6%
CCc1cc[n+](CC(=O)c2ccc(F)cc2)cc1C(=O)O,/,/,/,/,/,0.8%
COc1ccccc1C/C(N)=N/OC(=O)c1cccc([N+](=O)[O-])c1C,12.6µM*,-37.4%,-2.8%,-3.0%,-3.6%,-29.7%
c1ccc(OCCOCCSc2ncccn2)cc1,-9.0%,38.8%,6.1%,-2.3%,0.6%,20µM*
SMILES,VP16 counter,RORgamma inh,PINK1 expr mod,Epigenetic derep,Sfp PPTase inh,ClpP mod
COc1ccc(-n2c(=O)c3ccc(C(=O)NCc4ccc(C)cc4)cc3n(CC(=O)Nc3ccc(F)cc3)c2=O)cc1,/,/,4.4%,0.1%,/,-3.9%
CCCN1CNC(=S)N(Cc2ccccc2)C1,7.08µM*,5.62µM*,-0.5%,1.3%,12.9%,-0.9%
COC(=O)N/N=C/c1cn(CCCOc2ccccc2)c2ccccc12,-19.3%,17.3%,-2.7%,0.9%,-9.5%,-5.3%
COc1ccc(-c2nn(-c3ccccc3)cc2C(=O)NC(=S)NNC(=O)c2ccncc2)cc1,-26.0%,6.31µM*,4.4%,1.1%,12.8%,3.7%
O=C(COC(=O)/C=C/c1ccc(F)cc1)Nc1cccc(S(=O)(=O)N2CCCC2)c1,-9.3%,21.9%,2.3%,-1.6%,17.1%,0.8%
CN(C)/C=C(\C#N)C(=O)N/N=C(\CC(=O)C(F)(F)F)c1ccco1,-18.8%[10 µM],4.47µM*,0.8%,-1.9%[10.1 µM],5.4%,/
Cc1sc2ncnc(Sc3ccccc3C(=O)Nc3ccc(Br)cc3)c2c1C,8.91µM*,10µM*,-0.1%,?,50.1µM*,-7.6%
N#Cc1c(-c2cccs2)cc(C2CC2)nc1SCC(N)=O,12.6%,-10.2%,6.7%,2.9%,-4.8%,15.8µM*
Cc1cc(C)cc(Oc2nc3c(C)cccn3c(=O)c2/C=C(\C#N)c2nc3ccccc3[nH]2)c1,/,/,?,7.08µM*,/,-2.9%
CCN(CC)CCCN1C(=O)C(=O)/C(=C(/O)c2ccc(C)cc2)C1c1ccccn1 (stereo not drawn),-5.6%,-18.7%,-1.2%,-0.7%,?,1.5%
Cc1cccc2sc(N(Cc3cccnc3)C(=O)Cc3ccccc3)nc12,/,/,29.8%,6.3%,/,-4.3%
Cc1ccc(-c2n[nH]c(=S)n2/N=C/c2ccc(C)s2)cc1,7.08µM*,3.16µM*,5.9%,-1.8%,-1.7%,-0.6%
Cc1ccc(-c2nc3cc(Cl)ccc3o2)cc1NC(=O)COc1ccccc1C,/,/,2.8%,/,/,-8.3%
c1cncc(CNc2ncncc2-c2ccoc2)c1,-0.8%,-10.7%,0.0%,/,79.4µM*,/
CC1=C(C(=O)Nc2ccccc2C)C(c2cccs2)n2nc(SCc3ccccc3)nc2N1 (stereo not drawn),/,/,14.3%,2.4%,/,-6.1%
Brc1cccc(-c2cnn3c(-c4ccccc4)cc(-c4ccccc4)nc23)c1,/,/,0.3%,-1.1%,/,0.2%
Cc1cc2c(c(-c3nc4ccccc4s3)c1)OC(CNC(=O)c1occc1C)C2 (stereo not drawn),/,/,0.5%,/,/,/
NC(=S)Nc1ccc(Cl)cc1Cl,-4.2%,-35.2%,3.0%,-1.4%,7.3%,1.2%
FC(F)(F)c1cc(-c2ccccc2)nc2ncnn12,-6.6%,33.3%,/,0.1%,6.5%,28.2µM*
O=C(Nc1ccccc1)Nc1nnc(-c2ccccc2)o1,-1.8%,43.3%,-2.8%,1.3%,7.2%,-20.8%
Cc1ccc(-c2nc3cc(NC(=O)C(C)C)ccc3o2)cc1,-1.0%,-17.5%,7.1%,4.8%,-0.6%,14.1µM*
O=[N+]([O-])c1cc(Cl)c(O)c2ncccc12,1.26µM*,0.708µM*,4.6%,10.0%,-40.0%,/
COC(=O)C1(C(=O)OC)CC2=C[C@H](CC2=O)Cc2ccccc2[C@@H]1C[N+](=O)[O-],8.7%,-2.8%,/,-1.1%,-13.6%,/
COc1ccc(C)cc1NC(=O)COC(=O)c1ccccc1SCC(=O)N1CCCC1,/,/,5.3%,/,/,28.2µM*
CCN(CC)CCCn1c(-c2ccccc2)nc2c(NCc3ccccc3)nc(C)nc21,-0.7%,-4.4%,/,2.0%,17.1%,/
CCOC(=O)C1=C(C)N(CCO)C(=O)NC1c1ccccc1 (stereo not drawn),-0.7%,2.5%,-8.7%[38.3 µM],-0.7%,5.3%,-2.0%
Cc1nn(C)c(C(=O)N/N=C/c2cccc3ccccc23)c1Cl,-1.4%,?,?,2.3%,22.7%,14.1µM*
Cc1cc(C)cc(NC(=O)CSc2ccc(-c3ccccn3)nn2)c1,-3.1%,-23.6%,12.1%,/,-3.3%,1.8%
COc1ccc2c(Sc3ccc(C)cc3)c(C(=O)NCc3ccc(F)cc3)[nH]c2c1,/,/,2.6%,-4.2%,/,-3.0%
